About 6,500 targets were measured; listed, in parts, are those with a hit and a random draw of the rest. About 2% of all pairs of compound and target were hits.
compound: COC(=O)C#Cc1ccccc1 [methyl 3-phenylpropiolate]; experiment: log2 ratio of iodoacetamide-alkyne labeling of the cysteine site, DMSO over compound (competition); higher = stronger covalent engagement of the cysteine by the compound, active = 1 or more; settings: 500 µM; treatment time 1 h; system: HEK293T cell lysate
Procedure, shortened: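 Three replicates, each with duplicate channels, were prepared from HEK293T lysate (2 mg/mL) treated with vehicle or electrophile at 500 µM for 1 h at ambient temperature. Iodoacetamide alkyne was then applied for 1 h, and samples were clicked to sCIP-TMT reagents, pooled, trypsin-digested overnight at 37 °C, enriched on streptavidin, acid-eluted and analysed on Orbitrap Eclipse LC-MS/MS with FAIMS, with FragPipe quantification. The log2 competition ratio per cysteine is the mean control-channel divided by the mean compound-channel reporter intensity. Cysteines quantified in only one replicate were left out.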

Sequence of UniProt Q00765 (Q00765 whole entry): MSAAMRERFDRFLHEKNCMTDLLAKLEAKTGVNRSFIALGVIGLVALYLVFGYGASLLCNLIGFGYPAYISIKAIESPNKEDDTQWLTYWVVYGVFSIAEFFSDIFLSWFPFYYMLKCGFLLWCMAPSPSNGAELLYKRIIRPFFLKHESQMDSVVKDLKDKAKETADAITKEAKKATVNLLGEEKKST
Sequence of UniProt Q15003 (Q15003 whole entry, looked up): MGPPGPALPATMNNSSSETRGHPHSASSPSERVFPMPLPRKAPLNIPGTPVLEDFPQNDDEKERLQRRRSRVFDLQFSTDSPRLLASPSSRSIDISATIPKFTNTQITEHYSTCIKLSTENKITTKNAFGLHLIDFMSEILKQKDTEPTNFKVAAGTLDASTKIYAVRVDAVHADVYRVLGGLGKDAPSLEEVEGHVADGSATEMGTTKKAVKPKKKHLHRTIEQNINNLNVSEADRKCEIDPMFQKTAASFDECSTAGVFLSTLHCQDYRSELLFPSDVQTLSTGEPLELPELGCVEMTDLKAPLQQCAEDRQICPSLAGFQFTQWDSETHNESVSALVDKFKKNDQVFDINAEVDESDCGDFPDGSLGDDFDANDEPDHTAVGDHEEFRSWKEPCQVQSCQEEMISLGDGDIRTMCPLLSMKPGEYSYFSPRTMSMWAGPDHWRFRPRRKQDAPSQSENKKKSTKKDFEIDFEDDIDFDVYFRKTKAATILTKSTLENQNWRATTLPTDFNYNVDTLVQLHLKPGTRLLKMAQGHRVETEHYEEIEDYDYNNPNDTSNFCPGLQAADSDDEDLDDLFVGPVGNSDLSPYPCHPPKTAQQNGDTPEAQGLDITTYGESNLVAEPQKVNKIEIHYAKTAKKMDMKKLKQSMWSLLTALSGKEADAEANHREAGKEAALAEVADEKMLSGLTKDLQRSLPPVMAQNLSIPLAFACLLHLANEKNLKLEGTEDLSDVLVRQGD
Sequence of UniProt Q15398 (Q15398 whole entry, looked up): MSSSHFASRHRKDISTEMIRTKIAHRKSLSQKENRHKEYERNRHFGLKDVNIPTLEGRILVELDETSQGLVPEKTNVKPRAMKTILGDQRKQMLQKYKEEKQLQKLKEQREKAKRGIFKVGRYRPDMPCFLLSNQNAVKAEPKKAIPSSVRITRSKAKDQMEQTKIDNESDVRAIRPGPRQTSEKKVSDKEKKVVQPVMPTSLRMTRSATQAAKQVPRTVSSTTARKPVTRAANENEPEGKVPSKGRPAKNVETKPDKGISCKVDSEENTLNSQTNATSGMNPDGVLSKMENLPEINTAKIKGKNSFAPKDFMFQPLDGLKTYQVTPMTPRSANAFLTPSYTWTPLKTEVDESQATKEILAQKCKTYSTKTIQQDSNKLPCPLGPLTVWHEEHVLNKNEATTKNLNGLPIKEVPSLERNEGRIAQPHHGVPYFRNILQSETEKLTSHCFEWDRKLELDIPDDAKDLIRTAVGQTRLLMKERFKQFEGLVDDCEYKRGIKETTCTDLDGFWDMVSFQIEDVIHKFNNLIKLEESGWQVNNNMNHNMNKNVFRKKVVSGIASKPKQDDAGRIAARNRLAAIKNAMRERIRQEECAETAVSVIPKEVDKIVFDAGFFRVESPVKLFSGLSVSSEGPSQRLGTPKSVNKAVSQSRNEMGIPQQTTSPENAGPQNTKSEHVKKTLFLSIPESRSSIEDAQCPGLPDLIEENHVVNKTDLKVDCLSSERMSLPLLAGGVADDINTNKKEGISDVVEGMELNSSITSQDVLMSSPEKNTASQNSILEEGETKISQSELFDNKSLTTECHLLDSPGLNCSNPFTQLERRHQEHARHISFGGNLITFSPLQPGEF
Sequence of UniProt Q13330 (Q13330 whole entry, looked up): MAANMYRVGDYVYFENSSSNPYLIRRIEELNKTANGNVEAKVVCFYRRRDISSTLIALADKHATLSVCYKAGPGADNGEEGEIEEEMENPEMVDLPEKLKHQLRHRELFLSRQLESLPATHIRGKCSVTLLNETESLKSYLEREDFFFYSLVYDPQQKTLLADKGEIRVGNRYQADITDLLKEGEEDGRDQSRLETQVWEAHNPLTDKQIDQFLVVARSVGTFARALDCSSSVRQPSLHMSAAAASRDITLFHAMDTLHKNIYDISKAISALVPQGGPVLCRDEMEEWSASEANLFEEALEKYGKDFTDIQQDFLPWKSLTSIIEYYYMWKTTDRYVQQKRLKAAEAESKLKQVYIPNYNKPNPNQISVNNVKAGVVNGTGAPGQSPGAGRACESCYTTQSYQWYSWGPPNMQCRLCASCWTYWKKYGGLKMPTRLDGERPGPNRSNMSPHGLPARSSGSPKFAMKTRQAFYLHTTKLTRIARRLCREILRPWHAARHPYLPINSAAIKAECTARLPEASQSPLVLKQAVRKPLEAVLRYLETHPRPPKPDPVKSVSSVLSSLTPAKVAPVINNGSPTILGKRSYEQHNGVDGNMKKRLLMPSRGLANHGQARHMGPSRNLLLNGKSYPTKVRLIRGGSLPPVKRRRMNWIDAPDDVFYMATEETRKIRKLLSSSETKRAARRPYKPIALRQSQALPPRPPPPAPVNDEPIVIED
Sequence of UniProt Q13642 (Q13642 whole entry, looked up): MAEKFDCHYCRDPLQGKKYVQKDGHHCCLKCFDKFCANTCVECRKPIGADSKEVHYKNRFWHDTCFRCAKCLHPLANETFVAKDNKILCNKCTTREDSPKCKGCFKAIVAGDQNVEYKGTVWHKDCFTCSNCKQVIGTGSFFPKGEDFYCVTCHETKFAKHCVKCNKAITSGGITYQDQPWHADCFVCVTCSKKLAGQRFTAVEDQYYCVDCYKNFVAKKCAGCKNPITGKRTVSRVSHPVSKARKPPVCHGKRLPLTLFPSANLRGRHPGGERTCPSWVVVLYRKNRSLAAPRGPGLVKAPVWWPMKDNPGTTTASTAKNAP
Sequence of UniProt P53618 (P53618 whole entry, looked up): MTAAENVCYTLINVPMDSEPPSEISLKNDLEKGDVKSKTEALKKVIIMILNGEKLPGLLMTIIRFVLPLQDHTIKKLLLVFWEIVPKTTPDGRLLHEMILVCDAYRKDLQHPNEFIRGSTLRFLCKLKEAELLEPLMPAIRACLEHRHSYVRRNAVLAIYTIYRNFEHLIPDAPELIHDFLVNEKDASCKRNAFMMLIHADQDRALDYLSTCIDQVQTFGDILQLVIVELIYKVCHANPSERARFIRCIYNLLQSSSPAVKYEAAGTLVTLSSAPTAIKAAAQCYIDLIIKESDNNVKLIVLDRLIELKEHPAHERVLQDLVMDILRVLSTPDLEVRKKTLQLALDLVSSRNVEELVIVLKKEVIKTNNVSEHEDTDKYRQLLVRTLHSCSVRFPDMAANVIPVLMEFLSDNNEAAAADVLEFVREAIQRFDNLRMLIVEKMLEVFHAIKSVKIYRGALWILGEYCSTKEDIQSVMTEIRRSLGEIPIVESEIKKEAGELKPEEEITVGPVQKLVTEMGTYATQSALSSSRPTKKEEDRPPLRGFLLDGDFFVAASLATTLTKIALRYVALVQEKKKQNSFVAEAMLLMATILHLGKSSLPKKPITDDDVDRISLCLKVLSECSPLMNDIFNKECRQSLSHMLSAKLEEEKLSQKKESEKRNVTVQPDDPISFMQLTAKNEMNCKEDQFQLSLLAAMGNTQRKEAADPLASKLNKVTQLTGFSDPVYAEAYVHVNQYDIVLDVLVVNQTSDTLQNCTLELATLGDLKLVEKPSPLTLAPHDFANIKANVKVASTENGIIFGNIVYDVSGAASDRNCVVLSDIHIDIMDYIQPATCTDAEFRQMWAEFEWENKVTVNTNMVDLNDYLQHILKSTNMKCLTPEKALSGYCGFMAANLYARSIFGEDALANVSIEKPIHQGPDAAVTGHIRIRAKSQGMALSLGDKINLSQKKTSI
Sequence of UniProt Q00796 (Q00796 whole entry, looked up): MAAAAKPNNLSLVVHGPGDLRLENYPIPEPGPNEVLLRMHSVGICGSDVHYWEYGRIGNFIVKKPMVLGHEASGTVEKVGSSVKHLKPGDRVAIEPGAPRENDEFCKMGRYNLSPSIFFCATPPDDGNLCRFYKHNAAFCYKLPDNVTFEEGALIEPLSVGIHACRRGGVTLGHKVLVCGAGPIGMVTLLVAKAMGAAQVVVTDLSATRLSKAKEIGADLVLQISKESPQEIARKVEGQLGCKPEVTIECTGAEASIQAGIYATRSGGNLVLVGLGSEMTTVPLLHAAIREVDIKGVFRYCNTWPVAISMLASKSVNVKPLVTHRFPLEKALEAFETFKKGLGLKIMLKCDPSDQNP
Sequence of UniProt Q15005 (Q15005 whole entry, looked up): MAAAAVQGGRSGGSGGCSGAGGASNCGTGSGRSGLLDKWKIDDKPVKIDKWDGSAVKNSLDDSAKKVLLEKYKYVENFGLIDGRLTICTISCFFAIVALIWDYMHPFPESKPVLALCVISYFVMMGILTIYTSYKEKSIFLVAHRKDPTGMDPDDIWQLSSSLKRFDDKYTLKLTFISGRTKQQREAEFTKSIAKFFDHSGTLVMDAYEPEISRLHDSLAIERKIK
Sequence of UniProt Q14657 (Q14657 whole entry): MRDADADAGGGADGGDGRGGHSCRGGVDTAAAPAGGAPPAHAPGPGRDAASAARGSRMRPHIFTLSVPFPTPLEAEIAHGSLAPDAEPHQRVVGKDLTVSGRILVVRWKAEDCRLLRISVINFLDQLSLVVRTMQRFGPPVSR
Sequence of UniProt Q14790 (Q14790 whole entry): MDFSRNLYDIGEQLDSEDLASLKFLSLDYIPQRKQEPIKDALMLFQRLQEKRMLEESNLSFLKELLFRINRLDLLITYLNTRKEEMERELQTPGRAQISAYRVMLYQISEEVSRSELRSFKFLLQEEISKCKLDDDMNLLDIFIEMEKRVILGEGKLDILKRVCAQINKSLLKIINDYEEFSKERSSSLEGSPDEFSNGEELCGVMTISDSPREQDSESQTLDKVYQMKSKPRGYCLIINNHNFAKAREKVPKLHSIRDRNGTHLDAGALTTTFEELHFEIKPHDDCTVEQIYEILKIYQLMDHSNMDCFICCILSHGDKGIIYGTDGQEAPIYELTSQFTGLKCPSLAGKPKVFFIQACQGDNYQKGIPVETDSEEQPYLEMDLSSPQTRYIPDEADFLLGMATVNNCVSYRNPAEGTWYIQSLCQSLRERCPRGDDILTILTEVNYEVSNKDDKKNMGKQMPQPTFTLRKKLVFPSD

log2 ratio of iodoacetamide-alkyne labeling, inactive:
BPTF C1357 (UniProt Q12830) 0.53
UniProt P62258_C97 -0.063
FHL1 C10 (UniProt Q13642) -0.136
ADAR C392 (UniProt P55265) 0.693
ESPL1 C294 (UniProt Q14674) 0.577
PTPN13 C937 (UniProt Q12923) 0.773
ADAR C649 (UniProt P55265) 0.375
SPECC1 C740 (UniProt Q5M775) -0.0117
MCM6 C242 (UniProt Q14566) 0.192
UniProt P55072_C209 0.132
COPB1 C248 (UniProt P53618) -0.00654
SEC23B C767 (UniProt Q15437) 0.00601
MTA1 C512 (UniProt Q13330) 0.481
CNBP C171 (UniProt P62633) -0.0616
SART3 C472 (UniProt Q15020) 0.326
GRB2 C32 (UniProt P62993) 0.167
DYNC1H1 C4510 (UniProt Q14204) 0.182
UniProt P62241_C71 0.335
SORD C45 (UniProt Q00796) -0.0713
NUBP1 C31 (UniProt P53384) 0.626
FLYWCH1 C173 (UniProt Q4VC44) -0.0462
REEP5 C18 (UniProt Q00765) 0.482
UniProt Q05655_C127 0.196
LAGE3 C23 (UniProt Q14657) 0.594
DST C7524 (UniProt Q03001) 0.174
NCAPH C316 (UniProt Q15003) -0.0371

log2 ratio of iodoacetamide-alkyne labeling, active:
SPCS2 C26 (UniProt Q15005) 1.62
PRDX4 C51 (UniProt Q13162) 1.66
NUBP1 C22 (UniProt P53384) 2.24
SUCLG1 C181 (UniProt P53597) 1.72
GOLGA2 C794 (UniProt Q08379) 1.07
CASP8 C360 (UniProt Q14790) 1.2
DLGAP5 C129 (UniProt Q15398) 1.38
TLE1 C526 (UniProt Q04724) 1.15
CDC20 C364 (UniProt Q12834) 1.22
UniProt Q02930_C80 1.09
